# Results taken from PubChem BioAssay AID540308 (The Scripps Research Institute Molecular Screening Center, 2011).
# The campaign covered roughly 360,000 compounds. About 3,500 (0.97%) were called active. Shown is part of a subset that was picked to be rich in actives. A number with no mark means an inactive call.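 The calls were made as follows: active = activation above a per-plate cutoff, the mean activation of sample wells on that plate plus 3 SD (cut at about 8% in these data); inactive = the rest.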
# Target: Melanocortin receptor 4 (Homo sapiens) (UniProt P32245)
# Assay: activators of MC4R beta-arrestin recruitment – cell-based, luminescence, agonist arm of biased-ligand search, primary screen (AID 540308)
# Conditions: U2OS MC4R beta-arrestin complementation, at 8.9 µM, active compounds read high, percent of melanotan II response, DMSO zero
# Sequence of Melanocortin receptor 4 (Homo sapiens) (P32245 whole entry, looked up): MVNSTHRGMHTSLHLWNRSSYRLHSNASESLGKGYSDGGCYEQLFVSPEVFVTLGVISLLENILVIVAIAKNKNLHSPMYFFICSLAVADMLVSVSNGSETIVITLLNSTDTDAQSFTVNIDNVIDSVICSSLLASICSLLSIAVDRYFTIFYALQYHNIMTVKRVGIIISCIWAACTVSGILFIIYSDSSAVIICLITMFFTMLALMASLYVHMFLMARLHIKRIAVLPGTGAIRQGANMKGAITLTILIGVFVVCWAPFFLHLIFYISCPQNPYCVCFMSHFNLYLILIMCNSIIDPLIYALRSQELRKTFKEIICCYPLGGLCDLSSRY
row,Structure (SMILES),activation
1,CCCNC(=O)C1(C)CCCN(Cc2cccc(C(F)(F)F)c2)C1 (stereo unspecified),0.13%
2,O=C(CCCCCn1c(=S)[nH]c2cc3c(cc2c1=O)OCO3)N1CCN(c2ccc(F)cc2)CC1,13.7% (active)
3,CCN(CC)S(=O)(=O)c1ccc(C)c(NC(=O)COc2ccc(Br)cc2Cl)c1,13.4% (active)
4,CCCNC(=O)c1cc(C2CCCCN2S(=O)(=O)c2cn(C)cn2)on1 (stereo unspecified),-0.95%
5,O=C(Nc1nc(-c2ccc(-c3ccccc3)cc2)cs1)c1cnccn1,25.9% (active)
6,OC(c1cc(Cl)cc(Cl)c1)c1ncc(-c2ccccc2C(F)(F)F)[nH]1 (stereo unspecified),-0.63%
7,COc1cccc(CN2CCC(C(=O)NC(c3ccc4c(c3)OCO4)c3ccccn3)CC2)c1 (stereo unspecified),-1.26%
8,CCN1CCC(O)(/C=C/c2ccc(C)cc2)C(C(=O)/C=C/c2ccc(C)cc2)C1 (stereo unspecified),-1.73%
9,CN(Cc1ccccc1)C(=O)c1ccc(COc2ccccc2)cc1,-0.25%
10,CCCCNc1c(-c2cccc(Sc3ccc(OC)cc3)c2)nc2ccccn12,13.9% (active)
11,Cc1cccnc1CC(C)NC(=O)c1cc(COc2cncc(Cl)c2)on1 (stereo unspecified),0.62%
12,Brc1ccc(-c2csc(N/N=C/c3cccnc3)n2)cc1,11.6% (active)
13,CCc1nc2c(OCCOc3ccccc3)cccn2c1N(C)C(=O)c1cccs1,0.14%
14,O=C(Cn1nnc(-c2ccccc2)n1)N/N=C/c1ccc(-c2ccc(Cl)cc2)o1,9.43% (active)
15,CCCNC(=O)C1(C)CCCN(Cc2c(C)nn(-c3ccccc3)c2C)C1 (stereo unspecified),0.24%
16,Cc1cccc(C)c1Cn1c(C)c(C(=O)NCc2cccc(Cl)c2)sc1=O,-0.04%
17,Cc1ccc(-n2c(C)cc(/C=C(\C#N)C(=O)NCC3CCCO3)c2C)cc1 (stereo unspecified),-2.19%
18,CCN(CC)S(=O)(=O)c1ccc(OC)c(NC(=O)CCc2c(C)noc2C)c1,-1.81%
19,COc1cccc(-c2cc3nc(NCc4ccccc4OC)n(C)c(=O)c3s2)c1,6.31%
20,CCCn1c(C)cc(/C=C(\C#N)C(=O)OCC(=O)Nc2cc(OC)c(OC)c(OC)c2)c1C,1.33%
21,O=C(NCCNc1ccc([N+](=O)[O-])cc1Cl)c1ccccc1F,-1.37%
22,CC(=O)c1cccc(-c2cnc3c(NC=O)cc(-c4ccc(N(C)C)cc4)cn23)c1,10% (active)

row,Structure (SMILES),activation
1,CC(C)(C)c1ccc(S(=O)(=O)NC(=O)C2(C)CCN2C(=O)CC2CC2)cc1 (stereo unspecified),-2.01%
2,CC(=O)Nc1cccc(-c2cc(NC=O)c3ncc(-c4ccc(F)c(Cl)c4)n3c2)c1,5.15%
3,COc1ccc(S(=O)(=O)N/N=C\c2ccc(OC)c(COc3ccc(C)cc3[N+](=O)[O-])c2)cc1,12.8% (active)
4,Cc1ccoc1C(=O)Nc1cccc(Oc2ccccc2)c1,0.82%
5,COc1ccc(CC(N)c2csc(NC(=O)Cc3ccccc3)n2)cc1 (stereo unspecified),-0.85%
6,COc1ccc(OC)c(C(O)c2ncc(-c3cccc(C(F)(F)F)c3)[nH]2)c1 (stereo unspecified),-1.84%
7,CC(=O)c1ccc(NC(=O)c2sc3nc4n(c(=O)c3c2C)CCCCC4)cc1,-2.88%
8,Cc1c(-c2ccccc2)n[nH]c1C(=O)N=Nc1c(O)[nH]c2ccccc12,17.7% (active)
9,COC(=O)c1sccc1NC(=O)c1ccc(Cl)cc1,3.1%
10,COc1ccc(CNc2nnnn2C)cc1,-2.31%
11,CCCCCCCCCCOC(=O)Cn1c(COc2cccc(OC)c2)[n+](C)c2ccccc21,21.1% (active)
12,CC1(C(=O)NS(=O)(=O)c2ccccc2)CCN1C(=O)C1CCCCC1 (stereo unspecified),-1.69%
13,CCN(C(=O)COC(=O)c1ccc(COc2ccc3c(C)cc(=O)oc3c2)cc1)C1CCS(=O)(=O)C1 (stereo unspecified),-3.78%
14,O=C(NCCO)c1cccc(-c2cccc3nccn23)c1,-1.27%
15,COc1ccccc1CNC(=O)c1cc(-c2cc(F)ccc2OC)n[nH]1,1.31%
16,COCCCNC(=O)c1cccc2c(-c3ccc(O)c(OC)c3)coc12,0.52%
17,CCOC(=O)C1=C(CN2CCc3ccccc32)NC(=O)NC1c1ccc(Cl)cc1 (stereo unspecified),6.41%
18,COc1ccc(-c2csc(C(O)c3cccc(Cl)c3)n2)cn1 (stereo unspecified),-0.23%
19,COc1ccc(C(C)(O)c2nc(-c3cc(F)cc(F)c3)cs2)cc1 (stereo unspecified),3.01%
20,S=C(Nc1ccccc1)Nc1ccc2ccccc2c1,0.79%
21,CC1(Oc2ccc(Cl)cc2)CCN(Cc2csc3ccccc23)C1 (stereo unspecified),5.74%
22,COc1cccc(-c2cnc3c(NC(C)=O)cc(-c4cccc(NC(C)=O)c4)cn23)c1,7.42%

row,Structure (SMILES),activation
1,COC(=O)C1=C(O)/C(=C/c2ccc(OCC(=O)Nc3ccccc3)cc2)N=C1C,-2.96%
2,NC(=O)C1CCN(C(=O)c2cn(-c3ccccc3)nc2-c2cccnc2)CC1,8.8% (active)
3,NC(c1ccccc1)c1csc(NC(=O)Nc2cccc(C(F)(F)F)c2)n1 (stereo unspecified),7.09%
4,CC(=O)Oc1ccc(Cn2c(C)c(C(=O)NCc3ccc(C#N)cc3)sc2=O)cc1,0.49%
5,COc1ccc(-c2cc3nc(NCCOc4ccccc4)ccn3n2)cc1,4.13%
6,OC[C@@H]1CN(Cc2ccncc2)C[C@H](n2cnc3c(N4CCN(c5ccccc5)CC4)ncnc32)O1,0.16%
7,CCCNC(=O)C1(C)CCN(Cc2ccc(Cl)c(Cl)c2)C1 (stereo unspecified),-2.21%
8,CCOc1cc(/C=N/NC(=O)OC)ccc1OCCSc1ccc(Cl)cc1,4.19%
9,O=C(Nc1ccc2oc(-c3ccccc3F)nc2c1)c1ccco1,-1.85%
10,CCc1nc2c(OCCC3CCCCC3)cccn2c1N(C)C(=O)c1ccco1,1.25%
11,Cc1coc2c(O)cc3c(c12)OC1(N2CCCCC2)C(=O)NCCCC31 (stereo unspecified),8.45% (active)
12,Cc1ccc(NC(=O)O/N=C/c2cccc([N+](=O)[O-])c2)cc1,-5.02%
13,CC1(Oc2cccc(F)c2)CCN(Cc2ccccc2OC(F)F)C1 (stereo unspecified),-1.66%
14,O=C(CCc1ccccc1)Nc1ccnn1C1CCN(Cc2ccc(OCCO)cc2)CC1,1.84%
15,Oc1c(Br)cc(/C=N/NC(=S)NCC2CCCO2)cc1Br (stereo unspecified),-1.36%
16,CC(C)Oc1cc(F)ccc1-c1cc(C(=O)Nc2ccc(F)cc2)[nH]n1,-0.4%
17,Cn1c(=O)c2cc(NC(=O)NCCc3cccs3)ccc2n1Cc1cccc(C(F)(F)F)c1,-0.26%
18,CCOC(=O)C1CCCN(C(=O)c2ccc(C)c(F)c2)CC1 (stereo unspecified),-1.19%
19,Cc1nc(C(F)(F)F)ccc1C(=O)N1CCC1(C)C(=O)NS(=O)(=O)c1ccccc1 (stereo unspecified),-2.41%
20,COc1ccc(Nc2ncnc3ccc(Br)cc23)c(OC)c1,0.1%
21,CC(CNc1ccc([N+](=O)[O-])cc1)NC(=O)c1ccccc1Br (stereo unspecified),0.96%
22,CN(C)CCNC(=O)c1ccc(-c2cn3c(-c4ccc(Oc5ccccc5)cc4)cnc3cn2)cc1,1.4%
